# PubChem BioAssay
# Values joined by “and” are separate entries in the source; they are usually repeats but may differ in a detail not shown here. Identical values can stand only once. More than one record can exist for a structure, and the calls need not agree. Active and inactive are the calls of the source. Unless noted, how the calls were made is not given here.
# Assays:
# [1] = system: Hepatitis C virus NS3 helicase; assay: blockers of NS3h binding to ssDNA – biochemical, fluorescence polarization, LOPAC1280 library, primary screen (AID 687035; in the data active means inhibition above about 37%); details: Purified HCV NS3 helicase, Cy5-dT15 ssDNA binding fluorescence polarization; stronger effect = higher value; concentration not given here
# [2] = compounds altering Cy5-DNA-NS3h complex signal – biochemical, LOPAC1280, artefact control for HCV NS3 helicase inhibitor project (AID 687037); details: Cy5-DNA-NS3h complex fluorescence interference counterscreen
# [3] = Wnt pathway potentiators raising nuclear beta-catenin – imaging, WNT3A-conditioned medium, mouse C2C12, NPC library, primary screen (AID 1117326; in the data active means nuclear beta-catenin stimulation mostly above about 4.2%, no sharp cut-off; inactive means mostly below about 10%); details: stronger effect = higher value
# [4] = stimulators of insulin release from INS-1E, primary screen, cell-based, 5 mM glucose, NPC library (AID 1117329;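 active means compound raises insulin release from rat beta cells at 5 mM glucose, no numeric limit stated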); details: rat INS-1E insulin secretion, at 10 µM, stronger effect = higher value
# [5] = growth inhibition of GSK3B-pretreated HCT116 cells – cell-based, CellTiter-Glo, 0.2 to 20 µM (AID 1117336;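 active means compounds lowering colon cancer cell viability after pretreatment blocking the GSK3B kinase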); details: HCT116 viability after GSK3B inhibitor, at 20 µM, stronger effect = higher value
# [6] = inhibition of endothelial tube formation, primary screen, imaging, VEGF stimulated, CD31 staining, tube area, NPC library (AID 1117340;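 active means compound that reduces growth-factor-driven endothelial tube area in a mixed cell culture, no cutoff stated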); details: VEGF-stimulated ADSC/ECFC co-culture, at 10 µM, stronger effect = higher value
# [7] = GLP1 release stimulators, primary, NCI-H716, NPC library (AID 1117341;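 active means compound raises GLP1 secretion from the human gut endocrine cells, with no numeric limit stated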); details: NCI-H716 cells, at 10 µM, stronger effect = higher value
# [8] = HCT116 colon cancer cell growth inhibition, primary screen, CellTiter-Glo luminescence, NPC library (AID 1117342;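 active means compounds that lower survival of HCT116 colon cancer cells in the luminescence readout, no numeric limit stated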); details: at 20 µM (top of the series)
# [9] = reduced SW480 viability measured with CellTiter-Glo, NPC library, primary (AID 1117343;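 active means compounds that lower viability of the colon cancer cells in the luminescence readout, with no numeric limit stated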); details: CellTiter-Glo luminescence; at 20 µM (top of the series)
# [10] = NPC library primary testing for decreased DLD-1 cell viability via CellTiter-Glo (AID 1117346;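 active means compounds that lower survival of DLD-1 colon cancer cells in the luminescence readout, no cutoff given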); details: DLD-1 viability, CellTiter-Glo luminescence; at 20 µM (top of the series)
# [11] = molecular target: 6-phosphogluconate dehydrogenase, decarboxylating (Homo sapiens) (UniProt P52209); assay: inhibition of human phosphogluconate dehydrogenase – biochemical, recombinant enzyme, NADPH absorbance, primary screen (AID 1159550;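 active means at least 20% inhibition of 6-phosphogluconate dehydrogenase activity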); details: recombinant 6PGD, NADPH absorbance 341 nm; at 10 µM; stronger effect = higher value
# [12] = P. berghei load reduction in hepatocytes – cell-based, HepG2, luciferase luminescence, HepG2 viability, primary screen (AID 624349; in the data active means parasite load remaining mostly below about 12%, no sharp cut-off; inactive means mostly above about 10%;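 further: 100% = mean of DMSO negative control wells on the same plate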); details: P. berghei liver stage in HepG2, luciferase luminescence, concentration not given here; parasite load remaining: stronger effect = lower value; viability: measured here: HepG2 viability without parasites
# [13] = signal quenchers or enhancers, Cy5 substrate/SSB – biochemical, NIH Clinical Collection, E. coli SSB, artefact control for HCV NS3 helicase inhibitor project (AID 743268); details: Cy5-oligo bound E. coli SSB, fluorescence interference
# [14] = system: Hepatitis C virus NS3 helicase; assay: blockers of NS3h binding to DNA – biochemical, fluorescence polarization, NIH Clinical Collection, primary screen (AID 743270); details: NS3 helicase binding to Cy5-dT15 DNA, stronger effect = higher value, concentration not given here
# [15] = molecular target: Single-stranded DNA-binding protein (Escherichia coli (strain K12)) (UniProt P0AGE0); assay: SSB-ssDNA binding inhibitors – biochemical, fluorescence polarization, NIH Clinical Collection, counter-screen for HCV NS3 helicase inhibitor project (AID 743271; in the data active means inhibition above about 28%); details: E. coli SSB-DNA binding, stronger effect = higher value, concentration not given here
# [16] = compounds distorting NS3 helicase fluorescence signal – biochemical, NIH Clinical Collection, artefact control for HCV NS3 helicase inhibitor project (AID 743272); details: fluorescence interference counterscreen, HCV NS3 helicase assay; stronger effect = lower value;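 further: HCV NS3 helicase with a Cy5 labelled single stranded DNA probe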
# [17] = system: Neuropilin-2 / VEGF-C interaction (human); assay: small molecules blocking Neuropilin-2/VEGF-C interaction – biochemical, microplate binding format, z-score (AID 743281); details: microplate NRP2/VEGF-C binding assay; stronger effect = lower value
# 6-phosphogluconate dehydrogenase, decarboxylating (Homo sapiens), sequence (P52209 whole entry, looked up): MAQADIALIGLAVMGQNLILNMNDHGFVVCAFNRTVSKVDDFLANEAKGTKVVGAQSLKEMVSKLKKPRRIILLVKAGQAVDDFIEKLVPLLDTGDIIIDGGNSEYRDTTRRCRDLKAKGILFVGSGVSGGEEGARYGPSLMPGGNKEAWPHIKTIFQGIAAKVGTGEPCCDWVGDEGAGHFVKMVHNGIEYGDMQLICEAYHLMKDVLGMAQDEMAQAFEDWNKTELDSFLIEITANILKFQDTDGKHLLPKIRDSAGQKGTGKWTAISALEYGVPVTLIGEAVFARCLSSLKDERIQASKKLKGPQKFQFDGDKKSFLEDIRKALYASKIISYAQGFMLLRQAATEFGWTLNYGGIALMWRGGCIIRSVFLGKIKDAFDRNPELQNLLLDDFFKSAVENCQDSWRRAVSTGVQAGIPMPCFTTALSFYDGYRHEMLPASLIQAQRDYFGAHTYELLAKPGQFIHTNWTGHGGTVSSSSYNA
Compound,inhibition [1],fluorescence ratio (interference) [2],nuclear beta-catenin stimulation ([3]; at 10 µM),"nuclear beta-catenin stimulation ([3]; stimulation, at 2 µM) [%]",insulin secretion stimulation [4],viability decrease [5],tube area decrease [6],GLP1 secretion stimulation [7],inhibition of viability [8],viability decrease (inhibition) [9],viability decrease (inhibition) [10],inhibition [11],parasite load remaining [12],viability [12],fluorescence ratio [13],inhibition [14],inhibition [15],fluorescence ratio [16],z-score [17]
CNC[C@H](O)c1ccc(O)c(O)c1,-5% (inactive),1 (inactive),0.3% (inactive),0.2,-2.3% (inactive),31.1% (inactive),-5.3% (inactive),2.1% (inactive),-7.2% (inactive),64.8% (active),23.9% (inactive),-1.63% (inactive),,,,,,,
O=C(O)c1cccnc1Nc1cccc(C(F)(F)F)c1,-1% (inactive),0.9 (inactive),1.4% (inactive),0.9,-3.1% (inactive),13% (inactive),12.7% (inactive),0.6% (inactive),-5.9% (inactive),60% (active),28.2% (inactive),12.6% (inactive),,,,,,,
NC(CO)C(=O)NNCc1ccc(O)c(O)c1O (stereo not drawn),1% (inactive),1 (inactive),13.1% (inactive),3.8,2.2% (inactive),55.6% (active),-12.6% (inactive),8.5% (inactive),84.4% (active),145% (active),103% (active),-10.3% (inactive),,,,,,,
CN(C)C(=O)Oc1cccc([N+](C)(C)C)c1,-5% (inactive),1 (inactive),1% (inactive),5.2,-0.9% (inactive),10% (inactive),-12.9% (active),1.3% (inactive),2.9% (inactive),-16.1% (inactive),-5.8% (inactive),-2.26% (inactive),,,,,,,
CCN(CC)CCOCCOC(=O)C1(c2ccccc2)CCCC1,0% (inactive),1 (inactive),-0.6% (inactive),-0.4,60% (active),19.3% (inactive),-3.1% (inactive),5.7% (inactive),56.4% (active),20.6% (inactive),62.5% (active),1.3% (inactive),,,,,,,
NC/C=C/C(=O)O,-5% (inactive),1 (inactive),0.3% (inactive),1.6,1.5% (inactive),-42.3% (inactive),-0.5% (inactive),-2.6% (inactive),3.67% (inactive),11.1% (inactive),-6.3% (inactive),0.304% (inactive),,,,,,,
CN(C)CCC(c1ccccc1)c1ccccn1 (stereo not drawn),-1% (inactive),0.9 (inactive),0.4% (inactive),1.1,1.3% (inactive),-40.9% (inactive),1.9% (inactive),1.5% (inactive),3.55% (inactive),12.1% (inactive),-7.2% (inactive),-0.335% (inactive),,,,,,,
O=C(O)CN1C(=O)c2cccc3cccc(c23)C1=O,,,-0.2% (inactive),0.9,-1.8% (inactive),-2.7% (inactive),-6.3% (inactive),1.6% (inactive),-17.1% (inactive),22.8% (inactive),2.05% (inactive),,30.8% (inactive),96.3%,,,,,
O=P(O)(O)C(O)(Cc1cccnc1)P(=O)(O)O,,,-1.2% (inactive),-0.8,-1.8% (inactive),5.7% (inactive),18.1% (inactive),0.1% (inactive),5.33% (inactive),-18.5% (inactive),-4.9% (inactive),,12.3% (inactive) and 1.41% (inactive),96.3% and 95%,,,,,
Oc1ccc(OCc2ccccc2)cc1,,,2.5% (inactive),1.1,-0.6% (inactive),-36.6% (inactive),0.5% (inactive),2.7% (inactive),-6.37% (inactive),5.3% (inactive),4.6% (inactive),,144% (inactive),102%,,,,,
COC(=O)[C@H]1[C@H]2C[C@@H]3c4[nH]c5cc(OC)ccc5c4CCN3C[C@H]2C[C@@H](OC(=O)c2cc(OC)c(OC)c(OC)c2)[C@@H]1OC,-4% (inactive),1 (inactive),1.8% (inactive),2.2,-0.3% (inactive),24.4% (inactive),22.8% (inactive),3.6% (inactive),40.1% (inactive),-42% (inactive),10.4% (inactive),,23.5% (inactive) and 21.7% (inactive) and 13.3% (active),102% and 74.9% and 89.3%,,,,,
CN(C)CC[C@@H](c1ccc(Cl)cc1)c1ccccn1,-6% (inactive),0.9 (inactive),-1.2% (inactive),0.3,81.7% (active),-5.1% (inactive),-4% (inactive),5.7% (inactive),28.8% (inactive),35.9% (inactive),-3.4% (inactive),,51.2% (inactive),68.9%,0.95 (inactive),-2.84% (inactive),-2.76% (inactive),0.91 (inactive),0.0729 (inactive)
